This excerpt belongs to a sample that is enriched for hits.
Bead autofluor: flagged as autofluorescent in microsphere protease counterscreen. 360,000 tested, 3.1% active. compound autofluorescence counterscreen, microsphere flow cytometry; active compounds read high. fluorescence intensity (concentration not given with the values). AID 624483; in the data active = fluorescence intensity above about 16000; inconclusive = no clear call, values can overlap the other calls
BoNT-A LC inh2: inhibitors of Botulinum neurotoxin A light chain protease; inhibition, % at 10 µM; 360,000 tested, 0.17% active; multiplex microsphere protease substrate cleavage, flow cytometry; also: plate controls were buffer without enzyme for full effect and enzyme alone for no effect
Anthrax LF prot: inhibitors of Bacillus anthracis lethal factor protease; multiplex microsphere protease cleavage assay, LF; inhibition, % at 10 µM; 360,000 tested, 0.12% active; AID 588501; also: plate controls were buffer without enzyme for full effect and enzyme alone for no effect
Target sequence (P15917 whole entry, looked up): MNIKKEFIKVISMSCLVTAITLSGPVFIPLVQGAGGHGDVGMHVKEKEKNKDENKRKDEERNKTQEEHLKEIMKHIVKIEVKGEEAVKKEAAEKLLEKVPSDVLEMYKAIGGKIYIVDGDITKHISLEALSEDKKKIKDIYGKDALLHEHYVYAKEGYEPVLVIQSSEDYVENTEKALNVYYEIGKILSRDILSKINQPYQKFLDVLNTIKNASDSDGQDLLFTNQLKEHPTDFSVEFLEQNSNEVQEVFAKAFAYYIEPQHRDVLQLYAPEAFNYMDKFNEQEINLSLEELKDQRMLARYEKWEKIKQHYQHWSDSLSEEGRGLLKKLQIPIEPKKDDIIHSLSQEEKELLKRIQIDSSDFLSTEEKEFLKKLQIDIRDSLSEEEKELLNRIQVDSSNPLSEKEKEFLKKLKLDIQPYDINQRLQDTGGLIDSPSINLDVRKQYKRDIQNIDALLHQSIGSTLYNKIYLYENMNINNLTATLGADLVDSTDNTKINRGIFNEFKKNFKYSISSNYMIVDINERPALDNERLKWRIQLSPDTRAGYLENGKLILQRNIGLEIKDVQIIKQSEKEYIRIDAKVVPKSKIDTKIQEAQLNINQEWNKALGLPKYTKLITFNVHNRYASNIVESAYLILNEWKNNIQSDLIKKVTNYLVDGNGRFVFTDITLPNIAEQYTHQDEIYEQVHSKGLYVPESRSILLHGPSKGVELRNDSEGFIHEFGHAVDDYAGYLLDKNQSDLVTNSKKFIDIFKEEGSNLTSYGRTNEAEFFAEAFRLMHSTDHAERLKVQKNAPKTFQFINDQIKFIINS
BoNT-F LC inh: blocks Botulinum neurotoxin F light chain protease | Multiplex microsphere protease cleavage assay, flow cytometry | inhibition, % at 10 µM | 360,000 tested, 0.22% active; in the data active = inhibition above about 35%, passing the limit was not always enough; inconclusive = no clear call, values can overlap the other calls; also: plate controls were buffer without enzyme for full effect and enzyme alone for no effect
TcdB inh: blocks C. difficile toxin B glycohydrolase activity. TcdB glycohydrolase enzymatic assay, plate reader. P18177. inhibition, % at 9.99 µM. 350,000 tested, 0.24% active. AID 652162; in the data active = inhibition above about 10%
Numbers without * were called inactive. Rule as the data show it, unless noted: active = inhibition above about 30%; inconclusive = no clear call, values can overlap the other calls; inactive = below that.

Cc1nc(NCc2ccco2)c2c(C)c(C)sc2n1 was read as Bead autofluor 16784*, BoNT-A LC inh2 -3.3, Anthrax LF prot -9.0 and BoNT-F LC inh -5.5.
For C[C@H]1CN([C@@H](C)CO)C(=O)c2cccc(NS(C)(=O)=O)c2O[C@@H]1CN(C)Cc1ccc(Cl)c(Cl)c1 the results were TcdB inh 0.7.
Screening CCOc1ccc(NC(=O)c2ccc(S(=O)(=O)N(C)C)cc2)cc1 returned Bead autofluor 5536, BoNT-A LC inh2 -0.6, Anthrax LF prot -12.2, BoNT-F LC inh -12.3 and TcdB inh -0.1.
Screening COc1ccc(CN(C)C[C@@H]2OCCCC[C@H](C)Oc3ccc(NC(=O)Nc4ccc(OC)cc4)cc3C(=O)N([C@@H](C)CO)C[C@@H]2C)cc1 returned TcdB inh 0.5.
CC[C@H](C)C1NC(=O)[C@H](CC(=O)O)NC(=O)c2cc([N+](=O)[O-])cc(I)c2NCCC(C(N)=O)NC1=O (stereo partly specified) was read as Bead autofluor 3412, BoNT-A LC inh2 0.4, Anthrax LF prot -0.6, BoNT-F LC inh 0.5 and TcdB inh -0.1.
Screening CCN(CC)CCC(O)(c1ccccc1)C1CCCCC1 (stereo unspecified) returned Bead autofluor 60438*, BoNT-A LC inh2 -226.0, Anthrax LF prot -209.1, BoNT-F LC inh inconclusive and TcdB inh 0.2.
For COCC(=O)Nc1ccc2c(c1)OC[C@@H](C)N(Cc1ccncc1)C[C@H](C)[C@@H](OC)CN(C)C2=O the results were TcdB inh 0.0.
Screening O=C(Nc1ccc2c(c1)OCO2)c1ccc(Cl)s1 returned Bead autofluor 16810*, BoNT-A LC inh2 -2.5, Anthrax LF prot -4.4 and BoNT-F LC inh -9.9.
`O=C(O)c1ccc(F)c(S(=O)(=O)Nc2ccccc2Cl)c1` gave Bead autofluor 23288*, BoNT-A LC inh2 -0.1, Anthrax LF prot -0.5, BoNT-F LC inh 0.1 and TcdB inh 4.7.
Screening CCCCCn1c(=NC(C)=O)c(C#N)cc2c(=O)n3ccccc3nc21 returned Bead autofluor 23665*, BoNT-A LC inh2 2.1, Anthrax LF prot 0.2 and BoNT-F LC inh -0.5.
For CCC(C)NC(=O)c1ccc(COc2ccccc2Cl)cc1 (stereo unspecified) the results were Bead autofluor 21804*, BoNT-A LC inh2 -7.4, Anthrax LF prot 0.6 and BoNT-F LC inh -9.7.
Screening Cc1ccccc1OC(=O)CCC(=O)OCCCC(F)(F)C(F)(F)F returned Bead autofluor 8375, BoNT-A LC inh2 -1.6, Anthrax LF prot -2.1, BoNT-F LC inh -18.5 and TcdB inh 1.7.
O=C(CN1CCCCCC1)Nc1cccc(Br)c1 was read as Bead autofluor 20288*, BoNT-A LC inh2 -1.7, Anthrax LF prot 0.3 and BoNT-F LC inh -1.3.
`c1ccc(CCc2nn3c(Cn4cnc5ccccc54)nnc3s2)cc1` gave Bead autofluor 7717, BoNT-A LC inh2 -0.1, Anthrax LF prot 0.9, BoNT-F LC inh -4.7 and TcdB inh 1.1.
For CC(=O)c1cccc(NC(=O)CCN2C(=O)C3C4CCC(C4)C3C2=O)c1 (stereo unspecified) the results were Bead autofluor inconclusive, BoNT-A LC inh2 1.3, Anthrax LF prot 0.4, BoNT-F LC inh 6.6 and TcdB inh 1.2.
Screening COc1cccc(N2CCN(C(=S)NCc3ccco3)CC2)c1 returned Bead autofluor 16347*, BoNT-A LC inh2 -1.4, Anthrax LF prot -6.2 and BoNT-F LC inh -4.3.
For COc1cc(OC)cc(C(=O)NC(=S)NCc2ccco2)c1 the results were Bead autofluor 16948*, BoNT-A LC inh2 inconclusive, Anthrax LF prot -5.9, BoNT-F LC inh -2.6 and TcdB inh -0.7.
For COc1ccc(/C=C/C(=O)C2CC2)cc1COc1cccc(C)c1C the results were Bead autofluor 3816, BoNT-A LC inh2 4.4, Anthrax LF prot 30.7*, BoNT-F LC inh 3.9 and TcdB inh -0.6.
Clc1ccc(Sc2oc(/C=N/n3cnnc3)cc2Br)cc1 was read as Bead autofluor 19698*, BoNT-A LC inh2 1.6, Anthrax LF prot 0.9 and BoNT-F LC inh 3.0.
Screening OC(CNCc1ccccc1)Cn1ccc2ccccc21 (stereo unspecified) returned Bead autofluor 3758, BoNT-A LC inh2 2.5, Anthrax LF prot -3.1, BoNT-F LC inh -30.4 and TcdB inh -1.5.
For O=C(Nc1cccc(O)c1)c1cccc(C(=O)Nc2cccc(O)c2)c1 the results were Bead autofluor 4721, BoNT-A LC inh2 -8.8, Anthrax LF prot -4.0, BoNT-F LC inh inconclusive and TcdB inh 3.2.
CC(=NNC(=S)N1CC2CCC(CC2)C1)c1ccncn1 was read as Bead autofluor 3716, BoNT-A LC inh2 25.2, Anthrax LF prot 57.2*, BoNT-F LC inh 59.1* and TcdB inh 1.2.
For C/C=C/c1ccc([C@H]2[C@@H](C#N)N(c3nc(CC)cs3)[C@@H]2CO)cc1 the results were TcdB inh 0.8.
For COc1ccc(C(=O)Nc2cc(C)on2)cc1 the results were Bead autofluor 16745*, BoNT-A LC inh2 -0.3, Anthrax LF prot -2.5 and BoNT-F LC inh 1.5.
Screening Cc1ncoc1C(=O)Nc1ccccc1C(N)=O returned Bead autofluor 23428*, BoNT-A LC inh2 -0.4, Anthrax LF prot 0.3 and BoNT-F LC inh -1.8.
For Cc1nn(C)cc1/C=N/n1nnnc1N the results were Bead autofluor 17300*, BoNT-A LC inh2 6.1, Anthrax LF prot -10.8 and BoNT-F LC inh 5.5.
Screening Cc1ccc(NC(=O)C2CCCN(c3ncccn3)C2)cc1C (stereo unspecified) returned Bead autofluor 3288, BoNT-A LC inh2 -0.2, Anthrax LF prot -0.6, BoNT-F LC inh 2.7 and TcdB inh 2.1.
For COCCn1c(SCC(=O)N2CCC(C)CC2)nc2ccccc2c1=O the results were Bead autofluor 7929, BoNT-A LC inh2 0.1, Anthrax LF prot -0.4 and BoNT-F LC inh 2.9.
`O=C1COc2ccc(C(=O)CSc3nnc(Cc4cccs4)n3-c3ccc(Cl)cc3)cc2N1` gave Bead autofluor 17966*, BoNT-A LC inh2 7.2, Anthrax LF prot 1.5 and BoNT-F LC inh 10.6.
For Cn1c(C(=O)NCCN2CCOCC2)cc2sccc21 the results were Bead autofluor 7678, BoNT-A LC inh2 0.9, Anthrax LF prot 0.0 and BoNT-F LC inh 4.4.
`CCN(CC)C(=O)C1CCCN(Cc2ccc(OC)c(C)c2C)C1` (stereo unspecified) gave Bead autofluor 21287*, BoNT-A LC inh2 inconclusive, Anthrax LF prot -1.0, BoNT-F LC inh 1.9 and TcdB inh 0.5.
O=C(O)CSc1ncnc2sc3c(c12)CCC3 was read as Bead autofluor 19351*, BoNT-A LC inh2 0.5, Anthrax LF prot -0.1 and BoNT-F LC inh -0.3.
`O=C(CSCc1ccccc1)NC1CCSC1=O` (stereo unspecified) gave Bead autofluor 23850*, BoNT-A LC inh2 -1.5, Anthrax LF prot -1.3 and BoNT-F LC inh -2.8.
Screening COc1cccc(C#Cc2ccc([C@@H]3[C@@H](C#N)N[C@@H]3CO)cc2)c1 returned TcdB inh -4.8.
For Cc1cc(C(=O)Nc2cccc3c2O[C@H](CN(C)Cc2ccc(C(=O)O)cc2)[C@H](C)CN([C@H](C)CO)C3=O)n(C)n1 the results were TcdB inh 0.2.
For O=C(C[C@@H]1CC[C@H](NC(=O)CCN2CCCCC2)[C@H](CO)O1)Nc1ccc(-c2ccccc2)cc1 the results were TcdB inh 0.0.
COc1ccc(/C=C(/C(=O)Nc2ccccc2C(=O)N2CCCC2)c2ccccc2)cc1 was read as Bead autofluor 22608*, BoNT-A LC inh2 0.1, Anthrax LF prot 0.2, BoNT-F LC inh 1.3 and TcdB inh 1.6.

Assay outcomes from PubChem.
